Drawing on the supplement of paper PMC10981050, this text covers cell viability for three compounds.

Several values for one entry are separate records, joined by “and”; a condition that tells them apart may be missing. Identical values can stand only once.

Holding throughout (assay): cell viability relative to vehicle control; higher = less cytotoxic
Conditions in all cases: 10 µM

The subject of one assay is K562. The gist of the method: (§1)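 Screening covered the Selleck bioactive, kinase and epigenetic probe libraries, less identity-inconsistent compounds, on CRISPR-edited mutant clones and isogenic wild-type clones of four leukaemia lines. Cells, at 2000 per well in 50 µL medium, received a single 10 µM acoustically dispensed dose. After 48 h the supernatant was removed and CellTiter-Glo luminescence was read. Viability was analysed in Genedata Screener as percent of the on-plate vehicle control.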

The subject of another assay is MARIMO. In a few lines:
as §1

A further assay relates to MOLM14. In a few lines:
as §1

The test system of another assay is OCI-AML2. In a few lines:
as §1

On to `COc1cc(C=O)cc(OC)c1O` [Syringaldehyde], for which the cell viability in the assay with K562 (SRSF2 genotype: SRSF2 P95H/wt) was 110% and 99.8%; in the assay with K562 (SRSF2 genotype: SRSF2 wt/wt) it was 96%; in the assay with MARIMO (SRSF2 genotype: SRSF2 P95H/wt) it was 102%; in the assay with MARIMO (SRSF2 genotype: SRSF2 wt/wt) it was 112%; with MOLM14 (SRSF2 genotype: SRSF2 P95H/wt), 99.2%; with MOLM14 (SRSF2 genotype: SRSF2 wt/wt) it was 105%. Further, the values for the cell viability with OCI-AML2 (SRSF2 genotype: P95H/wt) and in the assay on OCI-AML2 (SRSF2 genotype: wt/wt) were 94.8% and 114%, respectively.
Regarding `COc1cc(N2CCC(N3CCN(C)CC3)CC2)ccc1Nc1ncnc(Nc2ccccc2S(=O)(=O)C(C)C)n1`, the cell viability was 84.8% and 91% in the assay on K562 (SRSF2 genotype: SRSF2 P95H/wt); 80.8% in the assay with K562 (SRSF2 genotype: SRSF2 wt/wt); 56.7% in the assay with MARIMO (SRSF2 genotype: SRSF2 P95H/wt); 48.3% in the assay with MARIMO (SRSF2 genotype: SRSF2 wt/wt); 28.4% in the assay on MOLM14 (SRSF2 genotype: SRSF2 P95H/wt); 31.1% in the assay with MOLM14 (SRSF2 genotype: SRSF2 wt/wt). Moreover, the cell viability came to 12.6% in the assay with OCI-AML2 (SRSF2 genotype: P95H/wt) and 21.9% in the assay on OCI-AML2 (SRSF2 genotype: wt/wt).
With `CCCNS(=O)(=O)Nc1ncnc(OCCOc2ncc(Br)cn2)c1-c1ccc(Br)cc1` [Macitentan], the cell viability was 104% and 105% with K562 (SRSF2 genotype: SRSF2 P95H/wt); 96.8% in the assay with K562 (SRSF2 genotype: SRSF2 wt/wt); 100% in the assay on MARIMO (SRSF2 genotype: SRSF2 P95H/wt); 118% in the assay with MARIMO (SRSF2 genotype: SRSF2 wt/wt); 103% with MOLM14 (SRSF2 genotype: SRSF2 P95H/wt); 110% in the assay with MOLM14 (SRSF2 genotype: SRSF2 wt/wt). The cell viability was found to be 102% in the assay with OCI-AML2 (SRSF2 genotype: P95H/wt) and 110% in the assay with OCI-AML2 (SRSF2 genotype: wt/wt).
